Screens as filed in PubChem.
15-hLO-2 inh = qHTS Assay for Inhibitors of 15-hLO-2 (15-human lipoxygenase 2); Polyunsaturated fatty acid lipoxygenase ALOX15B (Homo sapiens), O15296; purified 15hLO-2, xylenol orange hydroperoxide absorbance; Potency, µM (series often up to 57.1 µM), for the others: at the top dose activity change, negative = inhibition, most hits filed as inhibitors; hit rate 0.56% among 110,000; also: potency is read from the fitted curve at half-maximal effect; nearly all actives have a fitted effect of over 60% in size
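Enzyme 50 nM, AA 45 uM, 25 mM Hepes pH 7.5 + 0.01% Triton X-100; cpd preinc 15 min RT, rxn 90 min RT; stop/detect with 200 uM XO + 300 uM Fe(II) in 50 mM H2SO4, 30 min; A573/A405.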
IMPase Li cell = qHTS Assay for Identifying the Cell-Membrane Permeable IMPase Inhibitors: Potentiation with Lithium | CHO-M1 cells, IP1 TR-FRET (IP-One), carbachol + lithium | Potency, µM (titrated, usually from 59.4 µM), without a hit: at the top dose activity, negative = IMPase inhibition, usual class: inhibitors | hit rate 0.35% among 210,000;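 also: IP1 builds up when IMPase is blocked and the TR-FRET signal falls; potency is read from the fitted curve at half-maximal effect; plate controls were basal vehicle for no effect and high inhibitor control for full effect; nearly all actives have a fitted effect of over 50% in size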
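CHO cells stably expressing M1 receptor (2000/well) were cultured 16–30 h, then exposed to compounds with a small lithium addition for 30 min at 37C. IP1 was measured by TR-FRET competition; AC50 from Hill fits.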
IMPase cell inh = qHTS Assay for Identifying the Cell-Membrane Permeable IMPase Inhibitors. AID 901, 2007. Inositol monophosphatase 1 (Rattus norvegicus), P97697. 120,000 tested, under 10 active. CHO-M1 cells, IP1 accumulation, HTRF TR-FRET ratio. inhibition (IP1 accumulation), % at 46.1 µM; active = well fitted curve in the direction sought with a large enough effect in the signal ratio, not every such curve was filed as active; inconclusive = small, poorly fitted or top-dose-only effect, or a change in a side signal; inactive = no such curve, though single readings can be large or run the other way; the % refers to the signal ratio;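 also: cells stimulated with carbachol in lithium chloride buffer; plate controls were DMSO basal wells for no effect and reference inhibitor wells for full effect; higher means more IMPase inhibition seen as more IP1 and lower FRET ratio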
Target sequence (P97697 whole entry, looked up): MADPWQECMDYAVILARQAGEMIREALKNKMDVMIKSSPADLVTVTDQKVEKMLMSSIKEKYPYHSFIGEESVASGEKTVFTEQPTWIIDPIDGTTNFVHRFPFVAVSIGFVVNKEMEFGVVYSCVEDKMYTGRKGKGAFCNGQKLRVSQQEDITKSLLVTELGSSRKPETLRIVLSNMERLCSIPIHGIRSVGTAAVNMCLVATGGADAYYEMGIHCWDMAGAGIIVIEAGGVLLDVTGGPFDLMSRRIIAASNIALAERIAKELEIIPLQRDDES
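CHO-M1, 2000 cells/well, cultured 16–30 h; cpd up to 46 uM; carbachol (50 uM solution, stimulation buffer w/ 50 mM LiCl, pH 7.4), 30 min 37C; IP-One TR-FRET, 10 min RT; Ex 320/Em 665, 620; Hill-fit AC50.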
PNC inhibitor = High Content Assay for Compounds that inhibit the Assembly of the Perinucleolar Compartment | PC3M PTB-GFP, PNC prevalence imaging, 16 h; hits give low values | AID 2417, 2010 | hit rate 3.1% among 140,000 | activity change (PNC), negative = inhibition, % at 10 µM;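 active = readout at or below -70, meaning at least 70% loss of cells showing the perinucleolar compartment, a nuclear body marking cancer cells; inconclusive = readout between -30 and a set limit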;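 also: plate controls were DMSO wells for no effect and camptothecin positive control wells for full effect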
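Compounds are pinned in duplicate onto adhered PC3M cells stably expressing GFP-tagged PTB and incubated 16 h at 37 C. Cells are then fixed, nuclei stained with Hoechst, and PNC-positive cells counted.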
12-hLO inh = qHTS Assay for Inhibitors of 12-hLO (12-human lipoxygenase) | Polyunsaturated fatty acid lipoxygenase ALOX12 (Homo sapiens), P18054 | purified 12-hLO, xylenol orange hydroperoxide absorbance | Potency, µM (highest dose often 57.1 µM), inactives show at the highest dose activity change, negative = inhibition, most hits filed as inhibitors | hit rate 0.12% among 150,000; also: potency is read from the fitted curve at half-maximal effect; nearly all actives have a fitted effect of over 55% in size
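Purified human 12hLO (150 nM final) was preincubated with compounds for 15 min at room temperature in 25 mM Hepes pH 7.0, 0.01% Triton X-100, then reacted with 40 uM arachidonic acid for 30 min. Hydroperoxide was detected with ferrous iron/xylenol orange.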
HPGD block = qHTS Assay for Inhibitors of HPGD (15-Hydroxyprostaglandin Dehydrogenase). 15-hydroxyprostaglandin dehydrogenase [NAD(+)] (Homo sapiens), P15428. purified HPGD, NADH fluorescence kinetic, PGE2 substrate. Potency, µM, for inactives: at the highest dose activity change, negative = inhibition, usual class: inhibitors. hit rate 4.3% among 150,000. AID 894, 2007; active = well fitted inhibition curve with a large enough effect, not every such curve was filed as active; inconclusive = small, poorly fitted or top-dose-only effect, or another doubt; inactive = no such curve, though single readings can be large or run the other way; also: potency is read from the fitted curve at half-maximal effect
Target sequence (P15428 whole entry, looked up): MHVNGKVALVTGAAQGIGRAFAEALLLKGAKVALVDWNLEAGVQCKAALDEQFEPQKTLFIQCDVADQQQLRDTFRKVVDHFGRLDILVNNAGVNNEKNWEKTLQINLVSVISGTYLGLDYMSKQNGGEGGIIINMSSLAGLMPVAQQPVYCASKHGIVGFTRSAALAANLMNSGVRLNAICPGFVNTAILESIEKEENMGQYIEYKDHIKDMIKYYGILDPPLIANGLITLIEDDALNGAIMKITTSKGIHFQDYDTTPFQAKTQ
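20 nM HPGD preincubated 15 min at room temperature with compound in 50 mM Tris-HCl pH 8, 0.01% Tween 20. Started with 1 mM NAD+ and 30 uM prostaglandin E2; NADH fluorescence (360/450 nm) read 5 times over 30-s intervals, last minus first.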
* = called active by the depositor; ? = inconclusive; / = no result given; [ ] = another dose, or the depositor's remark. The list is not random: actives were taken first. Their share in the collection is about 5.4%. Unless noted, calls follow the shape of the dose curve; as a rule, active = well fitted curve in the direction sought with a large enough effect; inconclusive = small, poorly fitted or top-dose-only effect, or another doubt; inactive = no such curve, though single readings can be large; an effect the other way counts as inactive or inconclusive. Unless noted, % is scaled to controls: 0 for no effect and ±100 for the full control effect.

SMILES	15-hLO-2 inh	IMPase Li cell	IMPase cell inh	PNC inhibitor	12-hLO inh	HPGD block
CC[C@]1(O)C[C@@H]2CN(CCc3c([nH]c4ccccc34)[C@](C(=O)OC)(c3cc4c(cc3OC)N(C=O)[C@H]3[C@@](O)(C(=O)OC)[C@H](C(=O)OC)[C@@]5(CC)C=CCN6CC[C@]43[C@H]65)C2)C1	57%	6%	7	/	-2%	-18%
N#CCCn1c(=S)[nH]c2ccccc21	-3%	20%[38.3 µM]	-1	?	-5%	14µM*
C/C=C(/C(=C/C)c1ccc(O)cc1)c1ccc(O)cc1	16µM*	26%	/	35	?	-9%
COc1ccc(-n2c(C)nc3cc(C(=O)NCc4ccco4)ccc32)cc1	-1%	7%[38.3 µM]	5	16	-7%	8.9µM*
COc1cc(NC(=O)c2cccs2)c(C(=O)OCC(=O)NC(=O)NC(C)(C)C)cc1OC	-29%	12%[38.3 µM]	3	-98*	-3%	-28%
COc1ccc(C2=NOC(C(=O)Nc3cccnc3)C2)cc1 (centres undefined)	12%	28%[38.3 µM]	7	-102*	1%	-12%
O=C(CN1CCC(NC(=O)c2ccco2)CC1)Nc1cccc2ccccc12	/	4%	-6	-100*	3%	-7%
CCc1nnc(NC(=O)c2cccc(S(=O)(=O)N(C)c3ccccc3)c2)s1	-19%	-9%[38.3 µM]	0	21	-1%	28µM*
O=C(COc1ccccc1[N+](=O)[O-])N/N=C/c1cccs1	/	-6%	/	-96*	-2%	-8%
CC(=O)Nc1ccc(-c2cc(-c3ccc(NC(C)=O)cc3)nc(-c3ccc(NC(C)=O)cc3)n2)cc1	/	?	/	11	-2%	?
COc1cc2c(=O)n(Cc3ccccc3Cl)c(=O)n(CC(=O)Nc3ccc(C)c(C)c3)c2cc1OC	/	/	9	/	/	/
COc1ccc(-n2cc(C(=O)c3ccccc3O)cn2)cc1	/	2%	/	/	/	/
COc1cc(CN2CC(=O)N(c3ccc(C)c(C)c3)C2=S)cc(OC)c1OC	/	1%	-1	60	1%	-9%
Oc1ccc(Cl)cc1-c1cc(-c2cccc(Br)c2)n[nH]1	18%	32%[38.3 µM]	5	42	-23%	3.2µM*
Cc1ccccc1NC(=O)CSC(N)=O	-28%	-2%	1	13	-6%	?
Cc1ccc(S(=O)(=O)N(CC(=O)Nc2ccc3c(c2)OCO3)c2ccc(C)c(Cl)c2)cc1	/	/	0	/	/	/
CC(=O)Nc1ccc(O)c(-c2nc3ccccc3s2)c1	/	-4%	/	/	/	/
CCC(=O)Nc1ncnc2ncn(C(=O)CC)c12	-3%[11.4 µM]	-2%	/	/	0%[11.4 µM]	-12%
c1ccc(-c2csc3nnc(SCc4ccc5c(c4)OCO5)n23)cc1	0%	48%[38.3 µM]	?	21	-14%	22µM*
O=C(NCCc1ccccc1)c1nc2c(nnn2Cc2ccccc2Cl)c(=O)[nH]1	/	2%	4	-25	-3%	7.9µM*
Oc1ccc([C@@H]2CNCc3sccc32)cc1O	?	/	3	/	6%	/
CC(C)CNC(=O)O	-2%[11.4 µM]	-7%	/	/	3%[11.4 µM]	-14%
COc1ccc2c(c1OC)C(Cc1ccccc1)N1CCc3cc4c(cc3C1C2)OCO4 (centres undefined)	-4%	36%	11	/	-12%	?
N#Cc1ccc(CN2CCCC3(CCN(C(=O)c4cnccn4)CC3)C2)cc1	-3%	17%	/	/	-1%	-2%
CN(Cc1cccc2ccccc12)Cc1cccc2ccccc12	2%[11.4 µM]	0%	/	/	0%[11.4 µM]	-5%
SMILES	15-hLO-2 inh	IMPase Li cell	IMPase cell inh	PNC inhibitor	12-hLO inh	HPGD block
CS[C@@H](CC(=O)O)C(=O)O	-1%[11.4 µM]	-5%	/	/	3%[11.4 µM]	-11%
CC(=O)OCC1O[C@@H](O[C@@H]2C[C@H]3C(C)(C)[C@H](OC(C)=O)CC[C@]3(C)[C@H]3CC[C@]45C[C@]4(CC[C@H]5[C@@H](C)C[C@@H](O)[C@H](O)C(C)(C)O)[C@@]32C)[C@H](O)[C@@H](O)[C@@H]1O (some centres undefined)	/	20%	/	-115*	16%	-13%
O=c1c(-c2cccs2)nc2cnc(N3CCNCC3)nc2n1Cc1cccs1	22%	14%	/	/	/	/
CCn1c(/C(C#N)=N/O)nc2ccccc21	/	5%	/	?	-5%	35µM*
CC(C)(C)c1ccc(S(=O)(=O)/C=C\C#N)cc1	-1%	32%	20	/	-8%	2.8µM*
CCOc1ccc(C(=O)NCCO)cc1	/	-4%	/	/	/	/
Nc1ncnc2c1ncn2[C@H]1O[C@@H](C(=O)O)[C@@H](O)[C@H]1O	-5%[11.4 µM]	-3%	/	/	-2%[11.4 µM]	0%
CC(C)OC(=O)[C@@H]1CC[C@H](C)[C@@H](CCC[C@@H]2C[C@@H](O)C[C@H](CC#N)O2)O1	/	3%	/	/	/	2%
CCC(C(=O)C(C)C(O)C(C)CCc1ccc(C)c(O)c1C(=O)O)C1OC(CC)(C2CC[C@@](O)(CC)C(C)O2)CC1C (some centres undefined)	-19%	-5%	/	/	0%	-6%
CCc1nc2sc3ccccc3c(=O)c2c(=O)n1Cc1ccco1	/	2%	8[0.0738 µM]	-28	-4%	-5%
CCn1ncc(C2=NOC(C(=O)NCc3ccc(Cl)cc3)C2)c1C (centres undefined)	2%	11%[38.3 µM]	7	-82*	-5%	-14%
O=C(COC(=O)c1ccc([N+](=O)[O-])s1)NC(c1ccccc1)c1ccccc1	/	1%	/	-116*	-4%	-20%
CCC/C=C(\CCC)C(NS(C)(=O)=O)c1ccccc1 (centres undefined)	-4%	-3%	/	/	2%	-2%
CCOC(=O)CCCc1sc(N)nc1-c1[nH]c(=O)[nH]c1C	7%	-5%[38.3 µM]	-2	15	-9%	32µM*
COCCn1c(C)cc(/C=C2/NC(=O)N(c3ccc(Cl)cc3)C2=O)c1C	/	-5%	/	-114*	-1%	-21%
